Screening results (PubChem)
An excerpt weighted towards active compounds, which were near 7.3% of everything screened.
Tau FP inhib: tau fibrillization inhibition (FP). P10636. K18 P301L tau heparin fibrillization, Alexa594 FP, 6 h. Potency, µM (doses to about 57.7 µM), without a hit: at the highest dose activity, negative = inhibition, hits mostly inhibitors. 280,000 compounds, 0.39% hits; note: nearly all actives have a fitted effect of over 55% in size
Target sequence (P10636 561-689 P618L limits assumed): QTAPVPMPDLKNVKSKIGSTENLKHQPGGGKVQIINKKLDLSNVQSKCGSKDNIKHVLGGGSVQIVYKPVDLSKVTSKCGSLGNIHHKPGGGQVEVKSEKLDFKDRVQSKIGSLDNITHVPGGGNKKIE
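Read-out: fluorescence polarization of Alexa 594-labeled tau (0.24 uM), 555 nm excitation, 632 nm emission. Mixtures held 15 uM unlabeled K18 P301L, compound and 20 uM heparin, pH 7 acetate buffer, incubated 6 hr at 37 C.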
RORg inh: inhibitors of mouse ROR gamma transcriptional activity; P51450; Drosophila S2 Gal4-RORgamma UAS-luciferase reporter, 20 h; Potency, µM (top dose mostly 53.6 µM), inactives show at the top dose activity change, negative = inhibition, hits mostly inhibitors; 310,000 compounds, 5.4% hits; note: nearly all actives have a fitted effect of over 60% in size
Target sequence (P51450 whole entry, looked up, the tested form may be a part): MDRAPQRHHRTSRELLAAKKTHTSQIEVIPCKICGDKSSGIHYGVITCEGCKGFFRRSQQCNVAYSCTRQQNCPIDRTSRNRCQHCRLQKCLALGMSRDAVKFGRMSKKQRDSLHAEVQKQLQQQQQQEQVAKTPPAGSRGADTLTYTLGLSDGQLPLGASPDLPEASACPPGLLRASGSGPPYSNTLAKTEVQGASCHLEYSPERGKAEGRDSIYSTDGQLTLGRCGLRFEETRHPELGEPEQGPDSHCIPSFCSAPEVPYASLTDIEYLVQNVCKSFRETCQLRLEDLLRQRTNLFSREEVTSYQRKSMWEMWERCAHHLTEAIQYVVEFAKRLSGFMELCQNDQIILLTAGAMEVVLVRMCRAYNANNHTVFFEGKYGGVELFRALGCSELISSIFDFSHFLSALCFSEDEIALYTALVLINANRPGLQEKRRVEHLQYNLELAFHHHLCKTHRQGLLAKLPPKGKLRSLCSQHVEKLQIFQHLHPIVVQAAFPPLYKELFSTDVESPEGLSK
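ROR gamma transcriptional activity was tracked as Gal4-UAS luciferase output in stably transfected Drosophila Schneider cells, with compound added 1 hr before 700 uM copper sulfate induction and a 20 hr ambient-temperature incubation.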
Tau fluor counter: counter-screen for tau fibril formation inhibitors | Potency, µM (highest dose often 57.7 µM), for inactives: at the highest dose activity change, negative = decrease | 280,000 compounds, 0.93% hits | tau K18 P301L Alexa594 fluorescence, heparin fibrillization | AID 1463; note: nearly all actives have a fitted effect of over 55% in size
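Human K18 P301L tau (15 uM unlabeled plus 0.24 uM Alexa 594-labeled, final) in 100 mM sodium acetate pH 7 was mixed with compound and 20 uM heparin and incubated 6 hr at 37 C.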
Gal4-VP16 FLuc: inhibits Gal4-VP16 luciferase reporter, ROR gamma counter-screen; Drosophila S2 Gal4-VP16 UAS-luciferase, luminescence, 20 h; Potency, µM (top dose mostly 53.6 µM), for the others: at the highest dose activity, negative = inhibition, actives largely listed as inhibitors; 310,000 compounds, 3.5% hits; AID 2546;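 note: Gal4-VP16 expression switched on by copper sulfate through the metallothionein promoter; nearly all actives have a fitted effect of over 50% in size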
Tau ThT inhib: blocks human tau fibril formation measured by thioflavin T; P10636; recombinant tau K18 P301L (four-repeat tau fragment), heparin-induced fibrillization, ThT fluorescence; Potency, µM (series often up to 57.4 µM), without a hit: at the highest dose activity, negative = inhibition, actives largely listed as inhibitors; 270,000 compounds, 2.1% hits; note: nearly all actives have a fitted effect of over 55% in size
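Tau K18 P301L fragment (15 uM unlabeled plus 0.24 uM Alexa 594-labeled) in 100 mM sodium acetate pH 7 with compound, fibrillization induced by 20 uM heparin for 6 hr at 37 C. Thioflavin T (30 uM) added, fluorescence read after 1 hr (ex 450, em 510 nm).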
* marks the source's active call; other numbers are inactive results; ? = inconclusive; . = no result given; [ ] = another dose, or the depositor's remark. Calls come from the whole dose curve; as a rule, active = well fitted curve in the direction sought with a large enough effect; inconclusive = small, poorly fitted or top-dose-only effect, or another doubt; inactive = no such curve, though single readings can be large; an effect the other way counts as inactive or inconclusive. % is set by controls: 0 for no effect and ±100 for the full control effect; potency is the fitted concentration of half-maximal effect.

SMILES	Tau FP inhib	RORg inh	Tau fluor counter	Gal4-VP16 FLuc	Tau ThT inhib
COc1cccc(-n2nnnc2SCC(=O)Nc2nc3c(s2)CCCC3)c1	7%	3.2µM*	12%	8.9µM*	16%
COc1cccc(C(=O)Nc2ccc3nc(N4CCC(C)CC4)cc(C)c3c2)c1	6%	.	13µM*[quencher]	.	?
S=C(NCCc1ccccn1)Nc1cccc(Cl)c1	2%	5µM*	-4%	7.9µM*	4%
O=C1c2ccccc2C(=O)c2c1ccc(C(=O)N1CCCCC1)c2NCCO	-2%	-13%	-12%	-11%	-15%
COc1ccc(-c2nsc3c(N4CCCCC4)ncnc23)cc1	-8%	1.1µM*	-21%	?	?
Cc1ccc(C(=O)C(c2ccccc2)N2Cc3ccccc3C2=N)cc1 (centres undefined)	-8%	4µM*	-22%	10µM*	?
CCCOc1ccc(CNC(=O)C(C)n2nc(C)n3c(cc4occc43)c2=O)cc1 (centres undefined)	1%	.	-17%	.	-14%
Cc1cc(C)nc(S/C=C/C(=O)c2ccccc2F)n1	-5%	7.9µM*	-2%	10µM*	?
Cn1cccc1/C=N/n1c(-c2ccco2)n[nH]c1=S	-7%	11µM*	-6%	-4%	-6%
O=S(=O)(NCc1ccccc1)c1ccc2[nH]c3c(c2c1)CCCCC3	-11%	.	?	.	11%
O=C(c1cc(-c2ccc3c(c2)OCO3)on1)N1CCN(c2ccccc2)CC1	5%	30%	-24%	1%	?
O=C1c2[nH]nc(-c3ccc(Br)cc3)c2C(c2cccc(O)c2)N1c1ccc(Cl)cc1 (centres undefined)	13µM*	.	?	.	10%
CCOC(=O)Cn1c(=O)oc2cc(S(=O)(=O)NCCc3ccc(C)cc3)ccc21	10%	?	-14%	?	-16%
CCOC(=O)c1ccc(N=c2sc(C(=O)OC)cc(=O)n2CCCN2CCOCC2)cc1	-5%	?	-13%	-21%	?
C=CCN1C(=O)c2ccccc2C1(O)Cc1ccccc1 (centres undefined)	.	-12%	.	-10%	.
O=C(N/N=C/c1ccoc1)c1cccc([N+](=O)[O-])c1	.	11µM*	.	?	.
CCCCOc1cccc(C(=O)Nc2cc(NC(=O)c3ccco3)ccc2OC)c1	6%	.	?	.	?
CCN(C(=O)CCS(=O)(=O)c1ccc2c(c1)oc(=O)n2C)c1ccc(OC)cc1	3%	9%	-3%	-6%	-2%
COc1ccc(C2=CC3=C(Br)C(=O)C(C)(OC(=O)c4ccco4)C(=O)C3=CO2)cc1 (centres undefined)	?	-25%	?	-7%	16µM*
CC(C)(C)OC(=O)NCCCC[C@H](NC(=O)c1nc[nH]c1C(=O)NCc1ccccc1)C(=O)OC(C)(C)C	?	14µM*	-21%	?	?
CCCCC(=O)NC(=S)Nc1cccc(NC(=O)c2ccco2)c1	-8%	?	-28%	16µM*	-14%
Cc1cc(C)c(C(=O)CC(=O)c2ccccc2Cl)c(O)c1	.	2.2µM*	.	4.5µM*	.
CCCC(C)NC(=O)c1cccc(Oc2ccccc2)c1 (centres undefined)	3%	35µM*	1%	-15%	1%
Cn1c(COc2ccccc2O)[n+](C)c2ccccc21	.	0%	.	-1%	.
COc1ccc2nc(NC(=O)c3nc(S(=O)(=O)Cc4ccccc4F)ncc3Cl)sc2c1	2%	.	?	.	7.1µM*
SMILES	Tau FP inhib	RORg inh	Tau fluor counter	Gal4-VP16 FLuc	Tau ThT inhib
COc1cccc(-c2nnc(-c3ccc(C(F)(F)F)cc3)o2)c1	6%	15%	-13%	20%	-12%
C=CC1CO1 (centres undefined)	.	-14%	.	6%	.
O=c1c(N2CCc3ccccc3C2)csc2ccc(Br)cc12	2%	.	-7%	.	?
CCOC(=O)N/N=C\c1ccc([N+](=O)[O-])o1	-3%	-19%	0%	-7%	-1%
CCc1ccccc1NC(=O)c1cc(S(=O)(=O)N2CCc3ccccc32)cn1C	.	3%	.	2%	.
CCN1CCN(c2nc(-c3ccccn3)nc3ccccc23)CC1	1%	2%	2%	-7%	4%
C=C1CC2C(=O)N(Cc3cc(OC)ccc3OC)C(C(=O)OCC)C1N2C (centres undefined)	.	15%	.	5%	.
COC(=O)N1CCC2(CCCN(c3ncccn3)C2)CC1	.	3%	.	-3%	.
COC(=O)Cn1cccc1C(=O)c1ccccc1	1%	?	-5%	-1%	-2%
COc1ccc(NC(=O)Nc2sc3nc4n(c(=O)c3c2C)CCC(C)CC4)cc1OC (centres undefined)	?	.	8.9µM*[quencher]	.	?
O=C(N/N=C/c1c(O)n(Cc2ccccc2)c(=O)c2ccccc12)c1cccnc1	4%	11µM*	?	-1%	?
COc1ccccc1-c1ccc2ncnc(NCCNC(C)=O)c2c1	.	14%	.	-4%	.
CCCCC(=O)NC(=S)NNS(=O)(=O)c1ccccc1	-1%	13µM*	-2%	20µM*	-10%
CCc1[nH]nc2c1C(c1ccc(Br)s1)C(C#N)=C(N)O2 (centres undefined)	-5%	11µM*	-23%	?	?
CC(C)(C)c1cc[n+](/C(C(=S)Nc2ccccc2F)=C(/[O-])c2ccc3c(c2)OCCO3)cc1	-4%	10µM*	-20%	-10%	?
O=C(Nc1cccc(S(=O)(=O)NC2=NCCC2)c1)C1CCC1	-1%	10%	1%	0%	6%
CSc1nsc2nc(=O)c(/C=C3\C=Nc4ccccc43)c(N)n12	4%	?	-22%	29%	?
COc1ccc2oc(-c3ccc(C)c(NC(=O)c4ccc(-c5ccccc5[N+](=O)[O-])o4)c3)nc2c1	-6%	.	-27%	.	?
Cc1ccc(C(=O)O)cc1NC(=S)NCCc1ccccc1	.	0%	.	-2%	.
O=C(/C(=C/O)N=Nc1ccccc1Cl)c1ccccc1	-11%	9%	-21%	-14%	28µM*
Cc1ccc(-c2nc3ncccn3c2Nc2ccccc2C)o1	14%	-5%	-11%	8%[10 µM]	-10%
Cc1ccc2nc(-c3ccccn3)[nH]c2c1	.	4µM*	.	6.3µM*	.
CCOC(=O)Cc1csc(-n2sc3ccccc3c2=O)n1	28µM*	11µM*	?	?	28µM*
COc1cc(C(=O)O/N=C2\C=CC(=O)C=C2C)cc(OC)c1OC	-9%	7.1µM*	-19%	4µM*	?
CCOc1ccc2c(c1)ncn2Cc1ccccc1	2%	11µM*	0%	1%	5%
COc1ccc(NC(=O)Cn2c(=O)cc(C)c3c(C)nn(C)c32)cc1	-4%	.	1%	.	-4%
